The source of these data is PubChem BioAssay AID2326 (National Center for Advancing Translational Sciences (NCATS), 2010).

In all, about 270,000 compounds went through this assay and about 1,100 (0.41%) were called active. Entries that show only a call come without a potency. Roughly 3% stayed inconclusive and do not appear here. The sample holds actives, similar compounds and a random draw of the others, so the mix is not that of the screen. The call rests on the fitted dose curve.
Potency means the concentration at half of the fitted maximal effect.

The experiment is described as follows: qHTS Assay for Inhibitors of Influenza NS1 Protein Function. Further: actives are rising curves; nearly all actives have a fitted effect of over 50% in size. Particulars: series mostly up to 46.1 µM. The gist of the method:
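S. cerevisiae expressing influenza A NS1, grown in glucose, washed, then diluted 1:100 into pH 6.0 -URA galactose medium with 23 nl compound. Growth recovery read as OD600; NS1-free strain serves as control.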
For orientation: In qHTS, concentration-response curves come from the screen itself.
As to `CCc1ccc(-c2nc(SCC(=O)NC3CCCC3)n[nH]2)cc1`, the Potency result was “inactive”. In the case of `CCC(=O)Nc1ccc(-c2ccc(N3CCCCC3)nn2)cc1`, the Potency entry is “inactive”. For `COc1ccc(C=C(C#N)C#N)c(CSc2ccccn2)c1`, the Potency result was “inactive”.

Regarding `Cc1cccc(N=C2NN=C(c3c[nH]c4ccccc34)CS2)c1`, the Potency is 14.1 µM (active). The result for `O=C(NCCCc1ccccc1)C(=O)c1c[nH]c2ccccc12` reads “inactive”; that for `O=C(CNC(=O)c1ccc(F)cc1)c1ccccc1`, “inactive”. As for `O=C(CSC1=Nc2ccccc2C2=NC(CC(=O)NCc3ccco3)C(=O)N12)NCc1ccco1` (centres undefined), the Potency was 7.94 µM (active). On to `O=C(CSc1nc2ccccc2c(=O)[nH]1)Nc1nc(-c2ccc(Br)cc2)cs1`, for which the Potency result is “inactive”. In the case of `COCCN1C(=O)N(c2ccc(Cl)cc2)C(=O)C1CC(=O)Nc1cc(OC)cc(OC)c1` (centres undefined) it was “inactive”; in that of `CCC(C)c1ccc(NC(=S)N2CCCC2)cc1` (centres undefined), “inactive”; in that of `Cc1ccccc1C(OCC(O)CN1CCCCC1CCO)c1ccccc1` (centres undefined), 4.47 µM (active).

Consider `COc1ccc(-c2nnc(SCC(=O)c3cccs3)o2)c(OC)c1`, for which the Potency entry is “inactive”. Take `COC(=O)c1c(NC(=O)c2cccs2)sc2c1CCCC2`: the Potency was 2.24 µM (active). `O=C(O)CC(c1ccccc1)n1cnnn1` (centres undefined): the Potency result was “inactive”. In the case of `CN1CCN(C(=O)COc2ccc(C(C)(C)C)cc2Br)CC1` it was 3.98 µM (active). In the case of `COc1cc(CNCc2ccc(OC)c3ccccc23)cc(OC)c1OC` it was “inactive”. The result for `CSc1nnc(NC(=O)c2nc(S(=O)(=O)Cc3ccc(C)cc3)ncc2Cl)s1` reads “inactive”; that for `CN(Cc1cnccn1)C(=O)c1cc(COc2cccc(C(F)(F)F)c2)on1`, “inactive”. Turning to `COc1ccc(NCCc2ccccn2)cc1`, the Potency entry is “inactive”.

For `Cc1nc(N2CCOCC2)sc1C(=O)NN`, the Potency entry is “inactive”.

Regarding `CN(CC(=O)Nc1ccc(F)cc1)C(=O)c1ccc(-c2ccc(Cl)cc2)o1`, the Potency result was “inactive”. In the case of `O=C(CN1C(=O)S/C(=C\c2ccccc2Cl)C1=O)NC1C=CS(=O)(=O)C1` (centres undefined) it was “inactive”; in that of `O=C(Cc1cccs1)NCc1cccc(C(F)(F)F)c1`, “inactive”; in that of `C=CCn1c(C23CC4CC(CC(C4)C2)C3)n[nH]c1=S`, “inactive”.

Consider `S=C(Nc1cccc(Cl)c1)Nc1ccc2c(c1)OCCO2`, for which the Potency entry was “inactive”. On to `Cc1cccc(-n2ncc(Cl)c(Cl)c2=O)c1`, for which the Potency result was “inactive”. For the compound `COc1ccc(CN(C)C(=O)Cc2c[nH]c3ccccc23)c(OC)c1OC`, the Potency result was “inactive”. As to `CSc1ccccc1OCc1cc(C(=O)N2C[C@H]3CC[C@H]2C3)no1`, the Potency result is “inactive”. The result for `COc1ccc(Cn2c(=S)[nH]c3cc(C(=O)N4CCCCC4)ccc3c2=O)cc1` reads “inactive”. On to `COC(=O)C1=C(C)NC(=O)NC1/C=C/c1ccccc1` (centres undefined), for which the Potency result is “inactive”. Take `CC(=O)Nc1ccc(S(=O)(=O)Nc2cc(C)cn(Cc3ccc(C)cc3)c2=O)cc1`: the Potency result is “inactive”. As for `COc1ccc(Nc2ncnc3ccc(Br)cc23)c(OC)c1`, the Potency entry was “inactive”. The result for `Cc1cccc(Nc2nc(-c3ccccc3)cs2)n1` reads “inactive”.

`Cc1cc2cc(CNC(=O)c3ccc(S(=O)(=O)N4CCOCC4)cc3)ccc2[nH]1`: the Potency result is “inactive”.
